AMA1 RON2 block: AMA1-RON2 (P. falciparum) interaction inhibition | AlphaScreen AMA1-biotinylated RON2 peptide binding | Potency, µM (doses to about 58.2 µM), most hits filed as inhibitors | 360,000 compounds, 0.2% hits | AID 720542; also: nearly all actives have a fitted effect of over 45% in size
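AMA1 (3D7) with his tag at 25 nM final met compounds first, then biotinylated RON2 peptide at 25 nM; detection used donor plus acceptor beads, 10 µg/mL apiece, read by AlphaScreen after 30 min at room temperature.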
Pf growth 48h: P. falciparum growth inhibition at 48 hours (one generation) | P. falciparum luciferase growth in erythrocytes, 48 h | 310,000 compounds, 5.9% hits | Potency, µM (doses to about 28.7 µM), usual class: inhibitors
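Firefly luciferase activity from engineered P. falciparum reports growth; inhibitors lower the luminescent signal. Cultures contained 2% hematocrit erythrocytes at 0.1% final parasitemia.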
SARS PLP yeast: SARS-CoV PLP inhibition in yeast; S. cerevisiae expressing SARS-CoV PLpro, growth rescue; Potency, µM (highest dose often 32.9 µM), hits mostly activators; AID 485353; 330,000 compounds, 0.19% hits; calls by dose curve; also: nearly all actives have a fitted effect of over 55% in size
Pf growth 96h: inhibits malaria parasite growth, 96 h; 320,000 compounds, 6.9% hits; P. falciparum luciferase reporter growth, 96 h; AID 504834; Potency, µM (highest dose often 28.7 µM), hits mostly inhibitors
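P. falciparum expressing integrated firefly luciferase, in erythrocytes at 2% hematocrit, 0.05% parasitemia, incubated with compounds 96 h at 37 C, 5% CO2. Growth inhibition read as loss of luminescence; two-generation exposure targets delayed-death apicoplast inhibitors.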
Hits are given with their value; - = inactive; ? = inconclusive; . = no result given; [ ] = dose if it differs, or a comment. Compounds with a hit are over-represented: about 9.4% of the library has one in this group of screens. Unless noted, calls follow the shape of the dose curve; as a rule, active = well fitted curve in the direction sought with a large enough effect; inconclusive = small, poorly fitted or top-dose-only effect, or another doubt; inactive = no such curve, though single readings can be large; an effect the other way counts as inactive or inconclusive.

SMILES	AMA1 RON2 block	Pf growth 48h	SARS PLP yeast	Pf growth 96h
Clc1cccc(CN2C3=NCCCN3c3ccccc32)c1	-	-	-	?
O=C(NCc1ccc(F)cc1)C1CCN(S(=O)(=O)N2CCC3(CC2)OCCO3)CC1	-	-	-	-
Cc1ccc2c(CN3CCC(C)CC3)cc(=O)oc2c1C	-	?	-	?
O=C(N/N=C/C=C\c1ccccc1[N+](=O)[O-])c1cccs1	-	-	-	2.94µM
C=CCOc1ccnc(-c2ccccc2)n1	-	-	-	-
COc1cc(CNc2nc(C)c([N+](=O)[O-])c(C)c2C#N)cc(OC)c1	-	?	-	-
CS(=O)(=O)N(CC(=O)NCCSCc1ccccc1)c1ccccc1Br	-	-	-	7.4µM
Cc1cccc(NC(=O)COc2ccccc2C(=O)NC(C)c2ccccc2)c1 (stereo unspecified)	-	-	-	9.28µM
O=C(c1cccc2ccccc12)N1CCN(c2ccc([N+](=O)[O-])c(NCc3ccco3)c2)CC1	-	?	-	-
CC1=CC2(C#N)C3(N=C(N)C2(C#N)C(c2ccccc2)N1)OCCO3 (stereo unspecified)	-	-	-	-
CN(C)C1CN(Cc2cn(Cc3cccc(Cl)c3)nn2)S(=O)(=O)C1 (stereo unspecified)	-	.	.	.
Cc1cccc(NC(=O)CCn2ccnc2C)c1	-	-	-	-
O=S(=O)(NCC1CCCO1)c1ccc(Br)cc1 (stereo unspecified)	-	-	-	-
Brc1ccc(-c2csc(NC3=NCCCCC3)n2)cc1	?	-	-	13.1µM
COC(=O)c1ccc(-c2nc(CN3CCN(C(=O)c4ccco4)CC3)c(C)o2)cc1	-	.	.	.
O=C(c1ccc(Cl)cc1)C1CCCN(Cc2ccc3nonc3c2)C1 (stereo unspecified)	-	-	-	10.4µM
CC1(C)Cc2c(sc3c2c(=N)n(Cc2ccco2)c(=O)n3CC(=O)Nc2ccc(Cl)cc2)CO1	-	?	-	?
O=C(N/C(=C\c1cccc([N+](=O)[O-])c1)C(=O)N1CCCCC1)c1cccs1	-	?	-	-
CCOc1ccc(CCNC(=O)C2CCCN(S(=O)(=O)c3c(C)n[nH]c3C)C2)cc1OCC (stereo unspecified)	-	8.3µM	-	-
COc1ccc(CN2CC(=O)N3[C@H]4c5ccccc5OC[C@@H]4[C@H](c4ccccc4)[C@]3(C)C2=O)cc1	-	9.3µM	-	?
CC(=O)c1cccc(CN2CCCC(C(=O)c3ccc4c(c3)OCO4)C2)c1 (stereo unspecified)	-	?	-	?
O=C(CCCC(=O)Nc1cccc(Br)c1)N/N=C/c1cc([N+](=O)[O-])ccc1O	-	10.4µM	-	-
COC(=O)C1=C(c2ccc(OCc3ccccc3)cc2)C[C@@H]2CC[C@H]1N2C(=O)NC1CCN(Cc2ccccc2)CC1	-	9.28µM	-	?
O=C(C[C@H]1C(=O)N(Cc2ccccc2)C[C@@H]1Cc1ccccc1)Nc1ccccc1	-	-	-	13.1µM
COc1ccc(N(CC(=O)NCCSCc2ccco2)S(=O)(=O)c2ccccc2)cc1Cl	-	11.7µM	-	?
SMILES	AMA1 RON2 block	Pf growth 48h	SARS PLP yeast	Pf growth 96h
O=C1C(=O)N(CCCn2ccnc2)C(c2ccc(Br)cc2)/C1=C(\O)c1ccc2c(c1)OCCO2 (stereo unspecified)	-	-	-	9.3µM
CCS(=O)(=O)N1CCN(c2ccc(C(=O)NC3C4CC5CC(C4)CC3C5)cc2[N+](=O)[O-])CC1 (stereo unspecified)	-	12µM	-	?
CN1CCN(C2=Cc3ccccc3Sc3cc(F)c(Cl)cc32)CC1	-	5.22µM	-	?
Cc1ccc(C)c(N2CCN(c3ncccc3[N+](=O)[O-])CC2)c1	?	?	-	?
CCOc1ccc(CNc2ccc(N3CCCC3)cc2)cc1	?	1.9µM	-	-
CCOc1ccc(CN(C)C(=O)c2cccc(S(=O)(=O)Nc3ccccc3OC)c2)cc1OC	-	.	.	.
CCOC(=O)C(C)Oc1ccc2c(-c3cccc([N+](=O)[O-])c3)cc(=O)oc2c1 (stereo unspecified)	-	-	?	-
C=CCn1c(CNC(=O)c2ccco2)nnc1SCC(=O)Nc1cccc(F)c1	-	-	-	-[1.15 µM]
CSc1ccc(C(=O)C2CCCN(C(=O)c3nonc3C)C2)cc1 (stereo unspecified)	-	15µM	-	-
COc1ccccc1N(CC(=O)NCc1ccco1)S(=O)(=O)c1ccc(C)cc1	-	-	-	-
CC(C)NS(=O)(=O)c1ccc(NC(=O)C(C)Oc2ccc(C(=O)c3ccccc3)cc2)cc1 (stereo unspecified)	-	?	-	2.3µM
CC(=O)c1ccc(NC(=S)Nc2ccn(Cc3ccc(Br)cc3)n2)cc1	-	-	-	?
CCCCNC(=O)CNC(=O)c1nn(-c2ccc(OC)cc2OC)c(=O)c2ccccc12	-	.	-	-
O=C(Cc1ccccc1)Nc1ccccc1C(=O)Nc1ccc(C(=O)O)cc1	-	-	-	-
CCCCNC(=O)CSc1nc2ccsc2c(=O)n1C1CCN(C(=O)OCC)CC1	-	?	-	2.08µM
Cc1cc(C(=O)COC(=O)Cc2n[nH]c(=O)c3ccccc23)c(C)n1-c1ccc2c(c1)OCCO2	-	-	-	?
O=C(COC(=O)c1ccccc1Br)NCCc1ccc(F)cc1	-	-	-	-
COc1ccc(C(CCNCc2ccccc2)c2ccc(F)cc2)cc1 (stereo unspecified)	-	-	-	-
COc1ccc(-c2cc(C(=O)Nc3ccccc3SC)no2)cc1	-	-	-	-
Cc1cc(NC(=O)c2ccc(NC(=O)C(C)Oc3ccccc3)cc2)no1 (stereo unspecified)	-	6.6µM	-	.
CCCN(CC(=O)Nc1cccc(Br)c1)CC(=O)Nc1ccc(F)c(F)c1F	-	?	-	3.7µM
CCOC(=O)C1(Cc2cccc(OC)c2)CCN(Cc2cc(OC)ccc2OC)CC1	-	?	-	10.4µM
COC(=O)c1ccc2[nH]c([C@H](C)O)c([C@H](C)O)c2c1	-	?	-	?
COc1cc2c(cc1NC(=S)NC(=O)c1c(OC)cccc1OC)oc1ccccc12	-	4.15µM	-	3.7µM
NS(=O)(=O)c1ccc(CCNC(=O)CSc2nc3ccsc3c(=O)n2C2CC2)cc1	-	-	-	-
SMILES	AMA1 RON2 block	Pf growth 48h	SARS PLP yeast	Pf growth 96h
O=C(Nc1cccc2ccccc12)c1nn(C23CC4CC(CC(C4)C2)C3)cc1[N+](=O)[O-]	-	?	-	0.93µM
Cc1cc(C)c2oc(=O)cc(CN3CCN(Cc4ccccc4)CC3)c2c1	-	12µM	-	?
CCCS(=O)(=O)N1CCC(C(=O)NCCN2CCC(Cc3ccccc3)CC2)CC1	-	4.1µM	-	-
Cn1cc([C@]2(O)C(=O)Nc3ccc(Br)cc32)c2ccccc21	-	.	.	.
CC(=O)C1=C(O)C(=O)N(c2cc(C(C)(C)C)on2)C1c1ccc(C(C)C)cc1 (stereo unspecified)	-	-	-	13µM
Cc1cc(OC(C)C(=O)Nc2cccnc2)ccc1Cl (stereo unspecified)	-	?	?	-
COc1ccccc1-c1cc(C(F)(F)F)nc(N2CCN(c3ccc(F)cc3)CC2)n1	-	-	-	13µM
CCS(=O)(=O)N1CCN(c2ccc(C(=O)N3CCOCC3)cc2[N+](=O)[O-])CC1	-	-	-	-
CCOc1ccc(N2C(=O)CSC2=S)cc1	-	-	-	13µM
Nc1c2c(nc3ccccc13)CCN(Cc1ccccc1)C2	-	?	-	8.28µM
CCCc1nc2ccc([N+](=O)[O-])cc2[nH]1	-	-	-	10.4µM
